Potency data for seven compounds are collected here from PubChem BioAssay (Tox21).

“And” between values parts separate entries of the source, which are not always exact repeats. Equal values may be shown once. Results filed as inconclusive are left out. Some compounds were tested as several samples or in several runs, with calls that do not always agree. The source made the active and inactive calls. Unless noted, the call rests on the fitted dose curve.

A short description of experiment [1]: Nuclear factor erythroid 2-related factor 2/antioxidant responsive element (Nrf2/ARE) small molecule agonists: qHTS cell viability counter screen in human keratinocytes (AID 1919968; active means well fitted curve in the direction sought with a large enough effect in the repeat runs; an effect the other way counts as inactive or inconclusive; further: nearly all actives have a fitted effect of over 55% in size; further: potency means the concentration at half of the fitted maximal effect). The essentials:
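Viability counter-screen: KeratinoSens reporter cells, DMSO-delivered compounds, 23 h at 37 C, CellTiter-Fluor fluorescence.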
In general terms: In qHTS, concentration-response curves come from the screen itself.

Experiment [2] can be described thus: Nuclear factor erythroid 2-related factor 2/antioxidant responsive element (Nrf2/ARE) small molecule agonists: luciferase reporter gene qHTS assay in human keratinocytes (AID 1919969; further: nearly all actives have a fitted effect of over 35% in size; further: potency means the concentration at half of the fitted maximal effect). (In general: In a reporter assay the amount or activity of a reporter protein is the signal.)
Experiment [3] concerns the target Gonadotropin-releasing hormone receptor (Homo sapiens) (UniProt P30968). The experiment is described as follows: Human gonadotropin-releasing hormone receptor (GnRHR) small molecule agonists, calcium flux assay in GnRHR-HEK293 cells (AID 1920063). Further: nearly all actives have a fitted effect of over 35% in size. The essentials: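 Tox21-format agonist screen using human GnRHR-expressing HEK293 cells and a fluorescent calcium dye; kinetic 3-min fluorescence reading after compound addition, 15-point concentration series run in triplicate.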

Experiment [4] deals with KiSS-1 receptor (Homo sapiens) (UniProt Q969F8). Put plainly: Human kisspeptin (KISS1R) small molecule agonists, calcium flux assay in KISS1R-HEK293 cells (AID 1920064; active means well fitted curve in the direction sought with a large enough effect in the repeat runs; an effect the other way counts as inactive or inconclusive). In short, it runs like this:
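Intracellular calcium mobilization in KISS1R-HEK293 cells was recorded by fluorescence (Ex/Em 480/540) for 3 min following compound addition to cells pre-loaded 1 h with calcium dye.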
For orientation: Calcium flux is commonly read through the fluorescence of an indicator in the cells.

Experiment [5] can be described thus: G protein-coupled receptor (GPCR) small molecule agonists, calcium flux assay: HEK293 wild type cell line counter screen (AID 1920065). In short, it runs like this:
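In this agonist-mode screen, ATP is the positive control and DMSO the vehicle. Cells grow 18 h before a 1 h dye incubation at 37 C; signal is taken at Ex/Em 480/540 over 3 min.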

The nature of experiment [6]: p53 small molecule agonists, cell-based qHTS assay with human liver microsomes (AID 1963577).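 Further: p53 response element beta-lactamase reporter cells with liver microsomes plus NADPH.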 In short, it runs like this: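 With metabolic activation: human liver microsomes (0.5 mg/mL final) plus NADPH (0.5 mg/mL final) added alongside compounds to p53RE-bla cells; 16 h 37 C exposure; beta-lactamase read by LiveBLAzer fluorescence.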
A short description of experiment [7]: p53 small molecule agonists, cell-based qHTS assay with rat liver microsomes (AID 1963578). In short, it runs like this: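 Metabolic activation by rat liver microsomes and NADPH, each 0.5 mg/mL final, added right after compounds to p53RE-bla reporter cells (4,000/well, plated 5 h earlier). 16 h at 37 C, then LiveBLAzer substrate for 2 h at room temperature in the dark; fluorescence read-out.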

Experiment [8] can be described thus: p53 small molecule agonists, cell-based qHTS assay with human liver microsomes: qHTS cell viability counter screen (AID 1963579). Further: nearly all actives have a fitted effect of over 45% in size. The essentials: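 Metabolic activation used human liver microsomes and NADPH, both 0.5 mg/mL final, over 16 hours at 37 C on p53RE-bla cells (4,000/well). Cytotoxicity measured by CellTiter-Glo luminescence, 30 min at room temperature.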

Experiment [9] in a line: p53 small molecule agonists, cell-based qHTS assay with rat liver microsomes: qHTS cell viability counter screen (AID 1963580). Further: nearly all actives have a fitted effect of over 45% in size. Further: potency means the concentration at half of the fitted maximal effect. The essentials:
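p53RE-bla HCT-116 cells (4,000/well) rested 5 h at 37 C, then given Tox21 compounds in DMSO with rat liver microsomes (0.5 mg/mL final) plus NADPH (0.5 mg/mL final) for 16 h at 37 C. Viability read by CellTiter-Glo luminescence after 30 min at room temperature.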

The nature of experiment [10]: p53 small molecule agonists, cell-based qHTS assay: qHTS cell viability counter screen (AID 1963581). Further: nearly all actives have a fitted effect of over 45% in size. The essentials: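 Compounds are pinned onto HCT-116 p53RE-bla cells and left 16 h at 37 C. Following the reporter FRET read, ATP is quantified by CellTiter-Glo luminescence after 30 min at room temperature.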
Experiment [11] can be described thus: p53 small molecule agonists, cell-based qHTS assay (AID 1963582; active means well fitted activation curve with a large enough effect in the signal ratio in the repeat runs, not every such curve was filed as active; the % refers to the signal ratio). The essentials:
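Agonist activity was scored from beta-lactamase FRET fluorescence in p53RE-bla cells treated 16 h at 37 C with compounds in DMSO, substrate incubation being 2 h at room temperature.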

The target in experiment [12] is 5-hydroxytryptamine receptor 2A (Homo sapiens) (UniProt P28223). Put plainly: 5-hydroxytryptamine receptor 2A (HTR2A) small molecule antagonists, cell-based qHTS assay (AID 1963586). Further: nearly all actives have a fitted effect of over 45% in size. Further: potency means the concentration at half of the fitted maximal effect. In short, it runs like this: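 Antagonist-mode intracellular calcium assay: DOI (4 nM) added after 5 min compound pre-incubation at room temperature to dye-loaded HTR2A-CHO cells. Fluorescence followed for 3 min, sampled every second.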
5-hydroxytryptamine receptor 2A (Homo sapiens), sequence (P28223 whole entry, looked up): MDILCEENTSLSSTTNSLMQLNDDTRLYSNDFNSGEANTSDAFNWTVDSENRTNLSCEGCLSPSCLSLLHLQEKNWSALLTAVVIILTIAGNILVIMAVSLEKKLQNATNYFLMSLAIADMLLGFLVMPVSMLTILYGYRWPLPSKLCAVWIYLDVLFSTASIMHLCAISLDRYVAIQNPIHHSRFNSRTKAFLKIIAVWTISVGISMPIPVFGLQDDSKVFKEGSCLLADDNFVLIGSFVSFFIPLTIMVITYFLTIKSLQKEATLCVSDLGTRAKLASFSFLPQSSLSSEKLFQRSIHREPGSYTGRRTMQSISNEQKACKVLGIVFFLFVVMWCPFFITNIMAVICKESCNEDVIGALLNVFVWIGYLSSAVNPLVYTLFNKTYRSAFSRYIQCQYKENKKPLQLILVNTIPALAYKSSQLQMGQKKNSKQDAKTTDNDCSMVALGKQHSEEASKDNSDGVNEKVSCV

Experiment [13] shares this target. The experiment is described as follows: 5-hydroxytryptamine receptor 2A (HTR2A) small molecule agonists, cell-based qHTS assay (AID 1963587). Further: nearly all actives have a fitted effect of over 30% in size. The essentials:
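HTR2A-CHO cells, plated 18 h at 37 C/5% CO2, dye-loaded 1 h at 37 C; compounds in DMSO added by pin tool (agonist mode). Intracellular calcium flux read as kinetic fluorescence on FDSS over 2 min at 1 s intervals.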

Experiment [14] addresses Muscarinic acetylcholine receptor M1 (Homo sapiens) (UniProt P11229). The experiment is described as follows: Cholinergic receptor muscarinic 1 (CHRM1) small molecule antagonists, cell-based qHTS assay (AID 1963588). Further: nearly all actives have a fitted effect of over 40% in size. The essentials: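 CHRM1-CHO calcium-flux assay, antagonist mode. Cells were seeded 18 h, dye-loaded 1 h at 37 C and given compound for 5 min at RT, then acetylcholine was added at 50nM. FDSS fluorescence was read 3 min; 15 concentrations, three runs.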

Experiment [15] has the same target. Put plainly: Cholinergic receptor muscarinic 1 (CHRM1) small molecule agonists, cell-based qHTS assay (AID 1963589). Further: nearly all actives have a fitted effect of over 35% in size. The essentials: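 Stable CHRM1-CHO cells (human receptor) were incubated 18 h, dye-loaded for 1 h at 37 C and exposed to test compounds for agonist activity, with calcium-dependent fluorescence followed kinetically.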
Experiment [16] can be described thus: cAMP Responsive Elements (CRE) small molecule agonists, cell-based qHTS assay (AID 1963590). In short, it runs like this: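 FRET-based beta-lactamase readout (LiveBLAzer B/G, 2 h RT) quantified CRE activation in HEK 293T CRE-bla cells after 3 h treatment with DMSO-dissolved compounds.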
Experiment [17] is described as follows: cAMP Responsive Elements (CRE) small molecule antagonists, cell-based qHTS assay (AID 1963591; active means well fitted inhibition curve with a large enough effect in the signal ratio in the repeat runs, not every such curve was filed as active; the % refers to the signal ratio). In short, it runs like this:
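qHTS in CRE-bla HEK 293T cells: compound in DMSO, then 0.25 uM NKH477 (final), 3 h at 37 °C/5% CO2; beta-lactamase FRET read-out after 2 h substrate incubation.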

The target of experiment [18] is Beta-2 adrenergic receptor (Homo sapiens) (UniProt P07550). The experiment is described as follows: Adrenergic beta2 receptor (ADRB2) small molecule antagonists, cell-based qHTS assay (AID 1963592). Further: series mostly up to about 92 µM; nearly all actives have a fitted effect of over 50% in size. In short, it runs like this:
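Cells (CHO, stable ADRB2 overexpression) incubated 18-20hr at 37C; compounds added from DMSO; agonist mix (1nM isoproterenol, 100uM IBMX, 25uM Ro-20-1724) added; 0.5hr RT; d2-cAMP and anti-cAMP-cryptate added; 1hr RT; 665/615 nm read.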

For experiment [19], the target named is D(2) dopamine receptor (Homo sapiens) (UniProt P14416). Put plainly: Dopamine D2 receptor (DRD2) small molecule agonists, cell-based qHTS assay (AID 1963594). Further: nearly all actives have a fitted effect of over 35% in size. In short, it runs like this:
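HEK293 cells stably expressing DRD2 were cultured 24 h at 37 C, then given Ro20-1724 (0.1 mM final) and compounds for 10 min at room temperature. NKH477 (200nM) was then added for 30 min. cAMP was read by HTRF.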

Experiment [20] has the same target. Put plainly: Dopamine D2 receptor (DRD2) small molecule antagonists, cell-based qHTS assay (AID 1963595; active means well fitted inhibition curve with a large enough effect in the signal ratio in the repeat runs, with a control signal flat; the % refers to the signal ratio). The essentials:
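HTRF cAMP read-out at 665 and 620 nm emission (340 nm excitation). Antagonist mode: compounds were tested against 12 nM quinpirole in DRD2-HEK293 cells, with 200 nM NKH477 raising cAMP and 0.1 mM Ro20-1724 blocking its breakdown.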

Beta-2 adrenergic receptor (Homo sapiens), sequence (P07550 whole entry, looked up): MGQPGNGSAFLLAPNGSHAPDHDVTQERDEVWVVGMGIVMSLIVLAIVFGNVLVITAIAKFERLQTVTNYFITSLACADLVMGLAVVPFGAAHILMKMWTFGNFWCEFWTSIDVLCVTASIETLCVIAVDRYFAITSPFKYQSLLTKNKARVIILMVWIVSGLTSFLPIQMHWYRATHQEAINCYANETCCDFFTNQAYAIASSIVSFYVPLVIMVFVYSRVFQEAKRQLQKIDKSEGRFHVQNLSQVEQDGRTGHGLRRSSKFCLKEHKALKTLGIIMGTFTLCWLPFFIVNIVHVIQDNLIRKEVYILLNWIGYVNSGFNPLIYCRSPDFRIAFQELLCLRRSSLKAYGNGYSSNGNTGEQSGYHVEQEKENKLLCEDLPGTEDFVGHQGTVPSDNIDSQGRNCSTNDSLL
KiSS-1 receptor (Homo sapiens), sequence (Q969F8 whole entry, looked up): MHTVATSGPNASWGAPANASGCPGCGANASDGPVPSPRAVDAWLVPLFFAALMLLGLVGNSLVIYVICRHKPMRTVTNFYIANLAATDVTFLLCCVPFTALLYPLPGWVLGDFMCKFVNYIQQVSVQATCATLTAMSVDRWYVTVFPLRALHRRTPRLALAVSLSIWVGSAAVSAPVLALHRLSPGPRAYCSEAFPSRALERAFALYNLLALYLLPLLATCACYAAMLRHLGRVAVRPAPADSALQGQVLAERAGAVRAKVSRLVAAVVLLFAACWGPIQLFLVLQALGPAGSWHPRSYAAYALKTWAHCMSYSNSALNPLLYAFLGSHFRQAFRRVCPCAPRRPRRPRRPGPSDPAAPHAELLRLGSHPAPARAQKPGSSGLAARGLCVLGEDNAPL
Muscarinic acetylcholine receptor M1 (Homo sapiens), sequence (P11229 whole entry, looked up): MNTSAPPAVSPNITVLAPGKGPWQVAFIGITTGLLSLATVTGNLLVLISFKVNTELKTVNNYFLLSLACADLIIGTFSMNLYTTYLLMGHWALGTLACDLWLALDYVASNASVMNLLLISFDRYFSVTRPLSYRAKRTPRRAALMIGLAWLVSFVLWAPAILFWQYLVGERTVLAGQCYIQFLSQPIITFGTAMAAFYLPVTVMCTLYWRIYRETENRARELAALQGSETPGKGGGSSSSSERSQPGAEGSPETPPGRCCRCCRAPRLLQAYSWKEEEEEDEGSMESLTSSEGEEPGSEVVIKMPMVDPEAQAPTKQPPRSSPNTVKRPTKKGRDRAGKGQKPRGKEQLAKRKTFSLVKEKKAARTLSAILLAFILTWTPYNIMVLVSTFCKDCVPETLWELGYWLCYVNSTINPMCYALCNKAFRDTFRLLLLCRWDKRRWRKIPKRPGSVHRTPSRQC
Gonadotropin-releasing hormone receptor (Homo sapiens), sequence (P30968 whole entry, looked up): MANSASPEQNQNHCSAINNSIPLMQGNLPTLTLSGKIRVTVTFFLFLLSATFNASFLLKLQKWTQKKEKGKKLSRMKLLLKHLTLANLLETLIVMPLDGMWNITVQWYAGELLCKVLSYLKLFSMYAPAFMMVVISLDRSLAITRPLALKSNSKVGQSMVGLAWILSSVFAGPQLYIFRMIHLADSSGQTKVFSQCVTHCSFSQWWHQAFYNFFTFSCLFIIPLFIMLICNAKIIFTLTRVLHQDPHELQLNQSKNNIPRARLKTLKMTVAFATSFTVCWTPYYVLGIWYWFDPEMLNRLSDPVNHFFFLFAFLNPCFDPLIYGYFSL
D(2) dopamine receptor (Homo sapiens), sequence (P14416 whole entry, looked up): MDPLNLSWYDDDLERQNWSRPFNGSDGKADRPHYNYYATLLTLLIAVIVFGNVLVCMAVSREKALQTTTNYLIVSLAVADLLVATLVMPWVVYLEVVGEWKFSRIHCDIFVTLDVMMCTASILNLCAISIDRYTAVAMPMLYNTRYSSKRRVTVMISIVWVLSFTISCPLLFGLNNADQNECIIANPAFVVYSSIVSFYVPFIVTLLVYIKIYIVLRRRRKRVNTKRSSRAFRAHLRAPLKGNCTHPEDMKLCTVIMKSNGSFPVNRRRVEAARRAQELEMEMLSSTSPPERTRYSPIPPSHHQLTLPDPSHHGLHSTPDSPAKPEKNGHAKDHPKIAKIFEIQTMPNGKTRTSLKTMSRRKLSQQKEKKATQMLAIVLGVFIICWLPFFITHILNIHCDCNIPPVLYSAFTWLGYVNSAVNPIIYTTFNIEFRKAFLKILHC

Consider `CN(C)Cc1cc(CN(C)C)c(O)c(CN(C)C)c1`, for which the Potency result in [1], in [2], in [3], in [4], in experiment [5] and in experiment [6] was “inactive” in each case. For the same compound, the Potency entry in experiment [7], in [8], in experiment [9], in experiment [10], in experiment [11] and in experiment [12] was “inactive” throughout. Moreover, the Potency entry in [13], in experiment [14], in experiment [15], in experiment [16], in experiment [17] and in [18] was “inactive” each time. The Potency entry in experiment [19] and in experiment [20] was “inactive” in each case.
As for `ClC1=C(Cl)C(Cl)(Cl)C(Cl)=C1Cl`, the Potency result in [1], in [3], in experiment [4], in [5], in [6] and in experiment [7] was “inactive” each time. Also, the Potency result in experiment [8], in experiment [9], in experiment [10], in experiment [11], in experiment [12] and in experiment [13] was “inactive” in each case. Besides, the Potency result in experiment [14], in experiment [15], in [16], in [17], in experiment [18] and in experiment [19] was “inactive” throughout. Moreover, the Potency entry in [20] was “inactive”. The Potency entry in experiment [2] was “inactive and 61.1 µM (active)”.
Turning to `CC1=CC(=O)CC(C)(C)C1`, the Potency was 2.5 µM (active) and inactive in experiment [1]; 16.7 µM (active) and inactive in experiment [9]. For the same compound, the Potency result in [2], in [3], in [4], in [5], in experiment [6] and in experiment [7] was “inactive” each time. Moreover, the Potency result in experiment [8], in experiment [10], in experiment [11], in experiment [12], in [13] and in experiment [14] was “inactive” throughout. In addition, the Potency entry in experiment [15], in experiment [16], in [17], in experiment [18], in experiment [19] and in [20] was “inactive” each time.
For `COCC(C)N` (stereo not given), the Potency result in experiment [1], in [2], in experiment [3], in experiment [4], in experiment [5] and in experiment [6] was “inactive” each time. The Potency entry in experiment [7], in experiment [8], in experiment [9], in experiment [10], in experiment [11] and in [12] was “inactive” throughout. In addition, the Potency result in [13], in [14], in experiment [15], in experiment [16], in [17] and in experiment [18] was “inactive” each time. Also, the Potency result in experiment [19] and in [20] was “inactive” throughout.
As for `OCc1cccc(Oc2ccccc2)c1`, the Potency result in [1], in experiment [2], in experiment [3], in experiment [4], in [5] and in experiment [6] was “inactive” each time. Also, the Potency result in experiment [7], in [8], in experiment [9], in [10], in [11] and in experiment [12] was “inactive” each time. Further, the Potency entry in experiment [13], in [14], in experiment [15], in experiment [16], in experiment [17] and in experiment [18] was “inactive” throughout. The Potency result in experiment [19] and in experiment [20] was “inactive” throughout.
Turning to `COc1ccc(Nc2ccccc2)c(C)c1`, the Potency entry in experiment [1], in experiment [2], in experiment [3], in experiment [4], in experiment [5] and in experiment [6] was “inactive” each time. Moreover, the Potency entry in experiment [7], in experiment [8], in experiment [9], in [10], in experiment [11] and in [13] was “inactive” throughout. The Potency result in experiment [14], in experiment [15], in [16], in [17], in experiment [18] and in experiment [19] was “inactive” each time. Besides, in experiment [20], the Potency entry was “inactive”. The Potency entry in [12] was “inactive and 21.1 µM (active)”.
Turning to `CC(O)COc1ccccc1` (stereo not given), the Potency entry in experiment [1], in experiment [2], in experiment [3], in experiment [4], in experiment [5] and in experiment [6] was “inactive” throughout. Moreover, the Potency entry in experiment [7], in [8], in [9], in experiment [10], in experiment [11] and in experiment [12] was “inactive” in each case. Besides, the Potency entry in experiment [13], in [14], in experiment [15], in experiment [16], in [17] and in experiment [18] was “inactive” in each case. For the same compound, the Potency result in experiment [19] and in experiment [20] was “inactive” each time.
